In the library only some 3.1% were active in any assay of this set; here they are far more common.
GSIS activator: GLuc luminescence reporter in INS-1E cells, primary screen for activators of glucose-dependent secretion of insulin | INS-1E GLuc reporter insulin secretion, 2-3 h | hit rate 0.61% among 370,000 | activation, % at 16.6 µM | AID 743287;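 active = lowest replicate activation of at least 40%, so every replicate reaches that level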;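 note: 0% = median of neutral control wells and 100% = median of IBMX positive control wells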
MLL AF4-AF9 inh: inhibitors of human MLL-AF4/AF9 interaction; P42568; AlphaScreen, biotin-AF4 peptide binding to FLAG-AF9; inhibition, % at 10 µM; hit rate 0.47% among 350,000; AID 651704;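 active = every replicate reaching a set inhibition limit, whatever the replicate mean, cut at about 25% in these data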;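 note: 0% = plate neutral control median and 100% = total signal loss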
RAD54 inh: inhibitors of human RAD54 branch migration | hit rate 0.14% among 360,000 | inhibition, % at 10.4 µM | Q92698 | RAD54 Holliday junction branch migration, FAM/BHQ fluorescence;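 active = mean normalized replicate activity at least 40 and at least half of replicates scoring 40 or more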;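 note: 0% = median of neutral control wells and 100% = median of positive control wells; inhibitors cause a drop in the FAM fluorescence signal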
Target sequence (Q92698 whole entry, looked up): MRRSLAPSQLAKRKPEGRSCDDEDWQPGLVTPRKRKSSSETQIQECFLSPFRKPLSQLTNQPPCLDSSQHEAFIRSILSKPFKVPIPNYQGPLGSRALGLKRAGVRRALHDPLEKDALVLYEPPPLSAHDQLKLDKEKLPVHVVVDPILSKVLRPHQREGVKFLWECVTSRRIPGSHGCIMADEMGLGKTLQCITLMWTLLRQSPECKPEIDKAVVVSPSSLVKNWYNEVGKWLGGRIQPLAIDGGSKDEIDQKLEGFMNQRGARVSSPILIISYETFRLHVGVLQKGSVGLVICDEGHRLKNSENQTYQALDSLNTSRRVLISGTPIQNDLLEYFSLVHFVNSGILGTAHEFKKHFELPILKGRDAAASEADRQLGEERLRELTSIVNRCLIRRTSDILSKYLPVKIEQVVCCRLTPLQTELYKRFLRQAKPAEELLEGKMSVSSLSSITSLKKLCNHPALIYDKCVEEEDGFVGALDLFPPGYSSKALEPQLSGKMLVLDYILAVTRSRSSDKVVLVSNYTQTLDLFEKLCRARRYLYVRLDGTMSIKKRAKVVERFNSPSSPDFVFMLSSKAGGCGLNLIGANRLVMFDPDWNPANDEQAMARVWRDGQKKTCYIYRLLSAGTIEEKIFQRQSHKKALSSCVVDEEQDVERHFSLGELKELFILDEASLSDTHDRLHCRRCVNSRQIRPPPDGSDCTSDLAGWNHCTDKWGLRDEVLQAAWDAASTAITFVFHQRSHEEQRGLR
dFosB act-1: mouse delta FosB homodimer activation. purified delta FosB, TAMRA-CDK5 oligo fluorescence polarization; percent of positive-control signal above neutral wells. activation, % at 25 µM. P13346. hit rate 0.99% among 340,000;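 active = mean activation above about 17%, with every replicate also reaching it, limit read from the data, passing the limit was not always enough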
RAD52 anneal inh: blocks human RAD52 DNA annealing; recombinant RAD52 DNA annealing, FRET fluorescence; inhibition, % at 18.7 µM; hit rate 0.46% among 360,000;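 active = every replicate showing at least 50% inhibition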
DENV2 CPE: inhibitors of DENV2 cytopathic effect. DENV2-infected cells, cytopathic effect rescue, plate reader. CPE inhibition, % at 9.99 µM. hit rate 1.7% among 350,000. AID 651640; in the data active = CPE inhibition above about 20%, passing the limit was not always enough; tested in BHK-21 cells;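 note: 0% = median of neutral control wells and 100% = median of positive control wells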
dFosB act-2: activators of mouse delta FosB homodimer DNA binding. shares compounds with dFosB act-1. purified delta FosB, TAMRA-CDK5 oligo fluorescence polarization; normalised: neutral wells 0, positive control 100. activation, % at 24.9 µM. 2,400 tested, under 10 active. AID 588690;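 active = highest replicate activation at or above 34% and every replicate reaching that threshold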;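 note: higher polarization means more probe DNA bound by delta FosB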
Numbers without * were called inactive.

How did COc1cc(NC(=O)c2cc(-c3cccnc3)nc3ccc(Br)cc23)cc(OC)c1 do in these assays?
GSIS activator: 9.0; MLL AF4-AF9 inh: -4.2; RAD54 inh: -0.4; dFosB act-1: 63.1*; RAD52 anneal inh: -43.0; DENV2 CPE: 6.2; dFosB act-2: 1.0

How did C[C@H]1CN([C@@H](C)CO)C(=O)CCCn2cc(nn2)CO[C@H]1CN(C)Cc1ccc(C(=O)Nc2ccccc2N)cc1 do in these assays?
GSIS activator: 0.0; MLL AF4-AF9 inh: 3.6; RAD54 inh: 2.5; RAD52 anneal inh: 9.7; DENV2 CPE: 18.3

How did O=C(COc1ncnc2ccccc12)Nc1cc([N+](=O)[O-])ccc1Cl do in these assays?
GSIS activator: -2.5; MLL AF4-AF9 inh: -6.9; RAD54 inh: -5.9; dFosB act-1: 20.6*; RAD52 anneal inh: -2.0; DENV2 CPE: -0.7; dFosB act-2: -1.5

Results for COc1ccc2oc(C(=O)OCC(=O)NCCc3ccc(S(N)(=O)=O)cc3)c(C)c2c1 ?
GSIS activator: -4.4; MLL AF4-AF9 inh: -1.1; RAD54 inh: 1.1; dFosB act-1: 25.7*; RAD52 anneal inh: -9.3; DENV2 CPE: -1.3; dFosB act-2: 5.1

How did COCC(=O)N1CC2(CCN(Cc3ccc(Cl)cc3)CC2)c2c([nH]c3cc(OC)ccc23)[C@H]1CO do in these assays?
GSIS activator: -2.8; MLL AF4-AF9 inh: 17.8; RAD52 anneal inh: 8.0; DENV2 CPE: -2.4

How did CO[C@@H]1CN(C)C(=O)c2cc(NC(=O)c3ccccc3)ccc2OC[C@@H](C)N(C(=O)CN(C)C)C[C@H]1C do in these assays?
GSIS activator: 5.2; MLL AF4-AF9 inh: -0.2

How did C[C@@H]1CN([C@@H](C)CO)C(=O)c2cccc(NS(C)(=O)=O)c2O[C@H]1CN(C)C(=O)NC1CCCCC1 do in these assays?
GSIS activator: 0.5; MLL AF4-AF9 inh: 0.6; RAD54 inh: 4.7; RAD52 anneal inh: -2.3; DENV2 CPE: -1.3

Results for CC(C)OCCCn1c(=N)c(S(=O)(=O)c2ccccc2)cc2c(=O)n3ccccc3nc21 ?
GSIS activator: -2.6; MLL AF4-AF9 inh: -0.3; RAD54 inh: 1.6; dFosB act-1: -9.5; RAD52 anneal inh: -18.6; DENV2 CPE: -5.3

What do the screens show for `CC(C)CC#Cc1ccc2c(c1)O[C@H](CN(C)C(=O)CN(C)C)[C@@H](C)CN([C@H](C)CO)S2(=O)=O`?
GSIS activator: -2.6; MLL AF4-AF9 inh: 3.2; RAD54 inh: -2.0; RAD52 anneal inh: 14.2; DENV2 CPE: -1.0

What do the screens show for `COC(=O)CNC(=O)C1Nc2ccccc2C2C=CCC12` (stereo not drawn)?
MLL AF4-AF9 inh: 6.2; RAD54 inh: -5.5; dFosB act-1: -8.2; RAD52 anneal inh: -54.3; DENV2 CPE: 15.2

What do the screens show for `O=C(CSc1ccc(-c2ccc(-n3cccn3)cc2)nn1)Nc1ccccc1F`?
GSIS activator: -4.7; MLL AF4-AF9 inh: -0.6; dFosB act-1: 24.8*; RAD52 anneal inh: 1.1; DENV2 CPE: -7.7; dFosB act-2: 2.6

How did Cc1nn2c(-c3ccncc3)ccnc2c1Cl do in these assays?
GSIS activator: -8.1; MLL AF4-AF9 inh: -3.3; RAD54 inh: 15.4; dFosB act-1: -9.4; RAD52 anneal inh: -15.3

How did Cc1c(N=C2N=C(NC(=O)Nc3ccc(Cl)cc3)c3ccccc32)c(=O)n(-c2ccccc2)n1C do in these assays?
GSIS activator: -11.8; MLL AF4-AF9 inh: -1.6; dFosB act-1: 38.0*; RAD52 anneal inh: inactive; DENV2 CPE: -2.5; dFosB act-2: -30.1

How did CCOc1cc(/C=N/N=C(\N)c2nonc2N)cc(Br)c1OCc1cccc2ccccc12 do in these assays?
RAD54 inh: -5.2; dFosB act-1: 40.7*; dFosB act-2: 3.9

How did O=C(C[C@@H]1C[C@H]2c3cc(NC(=O)NC4CCCC4)ccc3O[C@H]2[C@H](CO)O1)NCc1ccncc1 do in these assays?
GSIS activator: -4.9; MLL AF4-AF9 inh: -2.5; RAD54 inh: 16.5; RAD52 anneal inh: -3.2; DENV2 CPE: 1.0

What do the screens show for `COc1cc(OC)c(-c2nc(-c3ccncc3)no2)cc1OC`?
GSIS activator: 7.3; MLL AF4-AF9 inh: -3.2; RAD54 inh: 8.7; dFosB act-1: 20.9*; RAD52 anneal inh: -19.3; DENV2 CPE: inconclusive; dFosB act-2: 6.0

What do the screens show for `CC(C)NC(=O)Nc1ccc2c(c1)C(=O)N([C@@H](C)CO)C[C@@H](C)[C@@H](CN(C)Cc1ccc(-c3ccccc3)cc1)O2`?
GSIS activator: -24.7; MLL AF4-AF9 inh: 6.9; RAD54 inh: 2.7; RAD52 anneal inh: 23.1; DENV2 CPE: 6.7

What do the screens show for `CC(=O)NCc1ccc(S(=O)(=O)N2CCN(S(=O)(=O)c3ccc4ccccc4c3)CC2)cc1`?
GSIS activator: 7.1; MLL AF4-AF9 inh: -1.9; RAD54 inh: 2.7; dFosB act-1: 48.6*; RAD52 anneal inh: -6.8; DENV2 CPE: 1.0; dFosB act-2: 2.9

How did N#Cc1ccc(-c2ccc(F)cc2)nc1SCC(=O)Nc1sc2c(c1C#N)CCC2 do in these assays?
RAD54 inh: -2.7; dFosB act-1: 37.4*; dFosB act-2: 1.2

Results for O=C(NCc1ccc(F)cc1)C1CCCN(c2nc3ccsc3c(=O)s2)C1 (stereo not drawn) ?
GSIS activator: 5.5; MLL AF4-AF9 inh: 11.3; dFosB act-1: 74.6*; RAD52 anneal inh: 1.1; DENV2 CPE: 10.5; dFosB act-2: -8.2

How did CCCNC(=O)C[C@H]1C[C@@H]2c3cc(NC(=O)CC4CC4)ccc3O[C@@H]2[C@H](CO)O1 do in these assays?
GSIS activator: -5.8; MLL AF4-AF9 inh: -1.3; RAD54 inh: -7.5; RAD52 anneal inh: 0.3; DENV2 CPE: -3.7

How did C[C@H](CO)N1C[C@H](C)[C@@H](CN(C)S(=O)(=O)c2cccs2)Oc2c(NC(=O)C3CCOCC3)cccc2C1=O do in these assays?
GSIS activator: 27.8; MLL AF4-AF9 inh: -2.4; RAD54 inh: -6.3; RAD52 anneal inh: -7.2; DENV2 CPE: -10.8

How did COc1ccc(C(=O)N2C(=O)c3ccc(N)cc3C2=O)cc1 do in these assays?
GSIS activator: 11.5; MLL AF4-AF9 inh: -3.0; dFosB act-1: 49.5*; RAD52 anneal inh: 2.1; DENV2 CPE: -1.0; dFosB act-2: 3.9

How did CC(C)C(=O)Nc1cccc(NC(=S)NC(=O)c2ccc(Cl)cc2)c1 do in these assays?
RAD54 inh: 0.1; dFosB act-1: 27.5*; dFosB act-2: 0.6

What do the screens show for `CNC[C@@H]1Oc2ncc(-c3ccc(OC)cc3)cc2C(=O)N([C@@H](C)CO)C[C@H]1C`?
GSIS activator: 25.9; MLL AF4-AF9 inh: -1.7; RAD54 inh: 2.6; RAD52 anneal inh: 14.9; DENV2 CPE: -2.2

What do the screens show for `Cc1ccc(NC(=O)COC(=O)c2ccc(S(=O)(=O)N3CCCCC3)cc2)cc1`?
GSIS activator: -2.7; MLL AF4-AF9 inh: -1.9; RAD54 inh: -8.3; dFosB act-1: 1.6; RAD52 anneal inh: -0.4; DENV2 CPE: -1.9

What do the screens show for `COc1cc(OC)c(OC)cc1/C=N/Nc1nc2ccccc2[nH]1`?
GSIS activator: -46.2; dFosB act-1: 5.2; RAD52 anneal inh: -1.2; DENV2 CPE: 0.5

Assay outcomes: PubChem BioAssay, Broad Institute
